Experimental findings from PubChem BioAssay (Tox21) are described below.

Records with an inconclusive call do not appear. Active and inactive are the calls of the source. Unless noted, the call rests on the fitted dose curve.

Assay [1] is described as follows: Nuclear factor erythroid 2-related factor 2/antioxidant responsive element (Nrf2/ARE) small molecule agonists: qHTS cell viability counter screen in human keratinocytes (AID 1919968; active means well fitted curve in the direction sought with a large enough effect in the repeat runs; an effect the other way counts as inactive or inconclusive; further: nearly all actives have a fitted effect of over 55% in size; further: potency means the concentration at half of the fitted maximal effect). A digest of the protocol:
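Seed 1,500 KeratinoSens cells per well, then incubate 5 h at 37 C/5% CO2. Add compounds in DMSO and incubate 23 h. Add CellTiter-Fluor, wait 1 h and read fluorescence.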
For orientation: qHTS replaces the single test concentration by a dilution series.

The nature of assay [2]: Nuclear factor erythroid 2-related factor 2/antioxidant responsive element (Nrf2/ARE) small molecule agonists: luciferase reporter gene qHTS assay in human keratinocytes (AID 1919969). Further: nearly all actives have a fitted effect of over 35% in size. On the technique in general: Reporter assays use an easily measured gene product as a stand-in for the process of interest.
Assay [3] has as its target Gonadotropin-releasing hormone receptor (Homo sapiens) (UniProt P30968). Nature of the assay: Human gonadotropin-releasing hormone receptor (GnRHR) small molecule agonists, calcium flux assay in GnRHR-HEK293 cells (AID 1920063). Further: nearly all actives have a fitted effect of over 35% in size. A digest of the protocol: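 Cells: HEK293 stably expressing human GnRHR. Steps: overnight (18 h) culture, 1 h calcium dye loading at 37 C, compound addition, kinetic fluorescence read at 480/540 nm. Each compound tested at 15 concentrations in triplicate.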

The target in assay [4] is KiSS-1 receptor (Homo sapiens) (UniProt Q969F8). As to the kind of experiment: Human kisspeptin (KISS1R) small molecule agonists, calcium flux assay in KISS1R-HEK293 cells (AID 1920064; active means well fitted curve in the direction sought with a large enough effect in the repeat runs; an effect the other way counts as inactive or inconclusive). A digest of the protocol:
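Cells plated and incubated 18 h; dye added, 1 h at 37 C; compounds in DMSO pinned in; signal read at 480/540 nm every second for 3 min. Each compound tested at 15 concentrations in triplicate.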

The nature of assay [5]: G protein-coupled receptor (GPCR) small molecule agonists, calcium flux assay: HEK293 wild type cell line counter screen (AID 1920065). The method in brief:
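Counter-screen of the Tox21 10K library for non-specific calcium release: dye-loaded cells received compounds in DMSO and were monitored by kinetic fluorescence (480/540 nm, 3 min). Fifteen concentrations, run in triplicate.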
On the technique in general: Calcium assays in cells follow changes in intracellular calcium, usually with a dye or a luminescent sensor.

Assay [6] in a line: p53 small molecule agonists, cell-based qHTS assay with human liver microsomes (AID 1963577).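 Further: p53 response element beta-lactamase reporter cells with liver microsomes plus NADPH.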 A digest of the protocol: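 With metabolic activation: human liver microsomes (0.5 mg/mL final) plus NADPH (0.5 mg/mL final) added alongside compounds to p53RE-bla cells; 16 h 37 C exposure; beta-lactamase read by LiveBLAzer fluorescence.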
The nature of assay [7]: p53 small molecule agonists, cell-based qHTS assay with rat liver microsomes (AID 1963578). The method in brief:
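Metabolic activation by rat liver microsomes and NADPH, each 0.5 mg/mL final, added right after compounds to p53RE-bla reporter cells (4,000/well, plated 5 h earlier). 16 h at 37 C, then LiveBLAzer substrate for 2 h at room temperature in the dark; fluorescence read-out.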

A short description of assay [8]: p53 small molecule agonists, cell-based qHTS assay with human liver microsomes: qHTS cell viability counter screen (AID 1963579). Further: nearly all actives have a fitted effect of over 45% in size. The method in brief: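 Metabolic activation used human liver microsomes and NADPH, both 0.5 mg/mL final, over 16 hours at 37 C on p53RE-bla cells (4,000/well). Cytotoxicity measured by CellTiter-Glo luminescence, 30 min at room temperature.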

The nature of assay [9]: p53 small molecule agonists, cell-based qHTS assay with rat liver microsomes: qHTS cell viability counter screen (AID 1963580). Further: nearly all actives have a fitted effect of over 45% in size. The method in brief: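 p53RE-bla HCT-116 cells were exposed 16 h at 37 C to compounds with rat liver microsomes (0.5 mg/mL) and NADPH (0.5 mg/mL). Viability was measured in the same wells as ATP content by CellTiter-Glo luminescence.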
The nature of assay [10]: p53 small molecule agonists, cell-based qHTS assay: qHTS cell viability counter screen (AID 1963581). Further: nearly all actives have a fitted effect of over 45% in size. The method in brief:
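Cells: HCT-116 with p53 response element-driven beta-lactamase. Treatment: 16 h, 37 C, compounds in DMSO. Read: CellTiter-Glo luminescence after 30 min RT.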

The target in assay [11] is 5-hydroxytryptamine receptor 2A (Homo sapiens) (UniProt P28223). As to the kind of experiment: 5-hydroxytryptamine receptor 2A (HTR2A) small molecule agonists, cell-based qHTS assay (AID 1963587). Further: nearly all actives have a fitted effect of over 30% in size. A digest of the protocol:
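CHO cells stably expressing human HTR2A, plated 18 h, loaded with calcium dye 1 h at 37 C. Agonist mode: compounds added and intracellular calcium fluorescence recorded kinetically for 2 min at 1 sec intervals.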

Assay [12] addresses Muscarinic acetylcholine receptor M1 (Homo sapiens) (UniProt P11229). Nature of the assay: Cholinergic receptor muscarinic 1 (CHRM1) small molecule antagonists, cell-based qHTS assay (AID 1963588). Further: nearly all actives have a fitted effect of over 40% in size. Further: potency means the concentration at half of the fitted maximal effect. The method in brief:
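CHRM1-CHO calcium-flux assay, antagonist mode. Cells were seeded 18 h, dye-loaded 1 h at 37 C and given compound for 5 min at RT, then acetylcholine was added at 50nM. FDSS fluorescence was read 3 min; 15 concentrations, three runs.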

Assay [13] shares this target. Nature of the assay: Cholinergic receptor muscarinic 1 (CHRM1) small molecule agonists, cell-based qHTS assay (AID 1963589). Further: nearly all actives have a fitted effect of over 35% in size. A digest of the protocol:
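Agonist-mode qHTS in CHO cells stably carrying human muscarinic M1. Intracellular calcium is tracked by fluorescence every second after compound transfer; each compound runs at 15 concentrations in three independent runs.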

Assay [14] can be described thus: cAMP Responsive Elements (CRE) small molecule antagonists, cell-based qHTS assay (AID 1963591; active means well fitted inhibition curve with a large enough effect in the signal ratio in the repeat runs, not every such curve was filed as active; the % refers to the signal ratio; further: potency means the concentration at half of the fitted maximal effect). The method in brief:
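Antagonist mode: test compounds are co-incubated with the adenylyl cyclase activator NKH477 (0.25 uM final) on CRE-bla HEK293T cells for 3 h at 37 °C, followed by LiveBLAzer substrate loading.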

Assay [15] has as its target D(2) dopamine receptor (Homo sapiens) (UniProt P14416). Nature of the assay: Dopamine D2 receptor (DRD2) small molecule agonists, cell-based qHTS assay (AID 1963594). Further: nearly all actives have a fitted effect of over 35% in size. The method in brief:
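HEK293 cells stably expressing human DRD2, pre-treated with PDE inhibitor Ro20-1724 (0.1 mM final) and compound 10 min at room temperature, then stimulated with NKH477 (200nM […]) for 30 min. cAMP read by HTRF (665/620 nm).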

Assay [16] shares this target. Nature of the assay: Dopamine D2 receptor (DRD2) small molecule antagonists, cell-based qHTS assay (AID 1963595; active means well fitted inhibition curve with a large enough effect in the signal ratio in the repeat runs, with a control signal flat; the % refers to the signal ratio). A digest of the protocol:
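DRD2-HEK293; 0.1 mM Ro20-1724; cpd 10 min RT; NKH477 200 nM + quinpirole 12 nM, 30 min RT; HTRF cAMP (cAMP-d2/anti-cAMP cryptate), 665/620 nm ratio after 1 h.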

For assay [17], the target named is Beta-2 adrenergic receptor (Homo sapiens) (UniProt P07550). As to the kind of experiment: Adrenergic beta2 receptor (ADRB2) small molecule antagonists, cell-based qHTS assay (AID 1963592). Further: nearly all actives have a fitted effect of over 50% in size. Further: potency means the concentration at half of the fitted maximal effect. The method in brief:
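Cells (CHO, stable ADRB2 overexpression) incubated 18-20hr at 37C; compounds added from DMSO; agonist mix (1nM isoproterenol, 100uM IBMX, 25uM Ro-20-1724) added; 0.5hr RT; d2-cAMP and anti-cAMP-cryptate added; 1hr RT; 665/615 nm read.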

The target in assay [18] is 5-hydroxytryptamine receptor 2A (Homo sapiens) (UniProt P28223). Nature of the assay: 5-hydroxytryptamine receptor 2A (HTR2A) small molecule antagonists, cell-based qHTS assay (AID 1963586). Further: nearly all actives have a fitted effect of over 45% in size. A digest of the protocol: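 Antagonist-mode intracellular calcium assay: DOI (4 nM) added after 5 min compound pre-incubation at room temperature to dye-loaded HTR2A-CHO cells. Fluorescence followed for 3 min, sampled every second.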

Assay [19] can be described thus: cAMP Responsive Elements (CRE) small molecule agonists, cell-based qHTS assay (AID 1963590). A digest of the protocol:
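Agonist mode qHTS in CRE-bla HEK 293T cells: compounds dosed from DMSO for 3 h at 37 C/5% CO2, followed by LiveBLAzer B/G FRET substrate for 2 h at room temperature.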

Assay [20] is described as follows: p53 small molecule agonists, cell-based qHTS assay (AID 1963582; active means well fitted activation curve with a large enough effect in the signal ratio in the repeat runs, not every such curve was filed as active; the % refers to the signal ratio). A digest of the protocol: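 Quantitative HTS in p53RE-bla cells: after a 5 h settling period, compounds delivered in DMSO were left on cells for 16 h at 37 C, and reporter induction was measured as fluorescence following 2 h substrate loading.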

Chain of KiSS-1 receptor (Homo sapiens) (Q969F8 whole entry, looked up): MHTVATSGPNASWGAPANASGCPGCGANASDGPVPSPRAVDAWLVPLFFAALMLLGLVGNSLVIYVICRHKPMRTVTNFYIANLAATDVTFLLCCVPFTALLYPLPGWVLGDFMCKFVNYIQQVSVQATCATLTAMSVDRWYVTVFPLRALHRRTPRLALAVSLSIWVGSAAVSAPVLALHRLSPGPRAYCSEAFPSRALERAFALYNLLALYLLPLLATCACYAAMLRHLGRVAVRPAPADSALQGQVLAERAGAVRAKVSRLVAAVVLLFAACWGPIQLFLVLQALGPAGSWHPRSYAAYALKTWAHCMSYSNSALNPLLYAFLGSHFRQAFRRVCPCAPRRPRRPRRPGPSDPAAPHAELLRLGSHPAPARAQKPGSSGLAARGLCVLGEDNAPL
Chain of 5-hydroxytryptamine receptor 2A (Homo sapiens) (P28223 whole entry, looked up): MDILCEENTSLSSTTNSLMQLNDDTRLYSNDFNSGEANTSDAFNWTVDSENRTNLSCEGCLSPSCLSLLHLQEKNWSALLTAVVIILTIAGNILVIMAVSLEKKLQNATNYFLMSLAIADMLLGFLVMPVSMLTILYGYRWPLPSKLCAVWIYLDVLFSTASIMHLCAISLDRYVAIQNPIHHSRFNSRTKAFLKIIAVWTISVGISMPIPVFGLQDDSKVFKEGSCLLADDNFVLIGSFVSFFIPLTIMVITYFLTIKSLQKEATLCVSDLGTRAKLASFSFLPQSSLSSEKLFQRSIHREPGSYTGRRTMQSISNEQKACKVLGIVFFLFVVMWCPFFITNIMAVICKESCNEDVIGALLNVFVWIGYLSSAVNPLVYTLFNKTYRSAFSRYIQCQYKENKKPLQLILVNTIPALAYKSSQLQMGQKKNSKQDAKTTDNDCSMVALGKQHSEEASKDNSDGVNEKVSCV
Chain of Muscarinic acetylcholine receptor M1 (Homo sapiens) (P11229 whole entry, looked up): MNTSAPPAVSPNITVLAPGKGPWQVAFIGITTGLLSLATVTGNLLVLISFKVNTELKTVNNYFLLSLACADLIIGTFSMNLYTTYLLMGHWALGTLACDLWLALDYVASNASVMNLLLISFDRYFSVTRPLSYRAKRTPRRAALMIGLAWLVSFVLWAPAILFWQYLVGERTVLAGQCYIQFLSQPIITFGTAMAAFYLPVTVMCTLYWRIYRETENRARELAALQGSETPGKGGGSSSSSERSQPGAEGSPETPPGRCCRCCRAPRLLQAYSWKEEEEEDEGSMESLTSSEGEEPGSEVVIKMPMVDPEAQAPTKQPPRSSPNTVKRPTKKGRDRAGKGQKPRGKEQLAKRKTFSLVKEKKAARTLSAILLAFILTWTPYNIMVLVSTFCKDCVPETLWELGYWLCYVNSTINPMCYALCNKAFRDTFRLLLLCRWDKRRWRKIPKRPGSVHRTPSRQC
Chain of D(2) dopamine receptor (Homo sapiens) (P14416 whole entry, looked up): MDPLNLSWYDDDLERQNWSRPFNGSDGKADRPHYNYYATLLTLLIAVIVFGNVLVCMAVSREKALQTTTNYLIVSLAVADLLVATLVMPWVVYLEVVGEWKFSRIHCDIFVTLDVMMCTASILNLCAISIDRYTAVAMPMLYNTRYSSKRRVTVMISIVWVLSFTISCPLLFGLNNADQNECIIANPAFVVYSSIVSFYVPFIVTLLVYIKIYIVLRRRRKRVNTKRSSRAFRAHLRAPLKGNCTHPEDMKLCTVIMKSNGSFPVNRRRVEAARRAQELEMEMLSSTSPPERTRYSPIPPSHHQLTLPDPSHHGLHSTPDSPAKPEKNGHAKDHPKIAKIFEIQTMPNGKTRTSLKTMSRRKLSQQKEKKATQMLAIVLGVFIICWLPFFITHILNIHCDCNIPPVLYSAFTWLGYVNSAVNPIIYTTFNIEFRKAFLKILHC
Chain of Beta-2 adrenergic receptor (Homo sapiens) (P07550 whole entry, looked up): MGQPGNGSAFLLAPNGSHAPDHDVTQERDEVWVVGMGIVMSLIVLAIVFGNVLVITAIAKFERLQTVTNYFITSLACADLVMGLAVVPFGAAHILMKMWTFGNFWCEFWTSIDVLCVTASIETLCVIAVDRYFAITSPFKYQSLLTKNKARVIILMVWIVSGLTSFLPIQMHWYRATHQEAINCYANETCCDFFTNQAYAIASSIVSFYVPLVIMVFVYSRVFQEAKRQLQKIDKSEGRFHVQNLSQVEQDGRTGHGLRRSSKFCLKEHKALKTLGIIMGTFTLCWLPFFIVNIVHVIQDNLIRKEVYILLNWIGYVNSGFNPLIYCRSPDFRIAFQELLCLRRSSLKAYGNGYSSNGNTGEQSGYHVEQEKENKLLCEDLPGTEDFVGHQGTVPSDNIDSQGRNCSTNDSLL
Chain of Gonadotropin-releasing hormone receptor (Homo sapiens) (P30968 whole entry, looked up): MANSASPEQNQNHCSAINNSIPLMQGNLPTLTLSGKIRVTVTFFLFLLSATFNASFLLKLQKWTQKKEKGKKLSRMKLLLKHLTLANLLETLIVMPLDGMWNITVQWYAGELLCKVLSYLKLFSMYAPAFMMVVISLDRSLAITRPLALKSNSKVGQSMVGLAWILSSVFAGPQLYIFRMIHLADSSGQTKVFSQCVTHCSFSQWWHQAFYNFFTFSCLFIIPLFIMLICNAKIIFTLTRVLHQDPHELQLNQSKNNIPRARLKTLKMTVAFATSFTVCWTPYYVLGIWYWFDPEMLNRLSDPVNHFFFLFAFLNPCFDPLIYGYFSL

With `CC1(c2ccc(Oc3ccccc3)cc2)OC(=O)N(Nc2ccccc2)C1=O` (stereo not drawn), the values for the Potency in assay [1], in assay [12] and in [14] were 27.5 µM (active), 5.33 µM (active) and 61.5 µM (active), respectively. Also, the Potency result in [2], in [3], in assay [4], in assay [5], in assay [6] and in assay [7] was “inactive” each time. The Potency result in assay [8], in assay [9], in [10], in [11], in [13] and in [15] was “inactive” throughout. For the same molecule, in assay [16], the Potency entry is “inactive”.

For `CCCCCCCCCCCCCCCCCCn1cc[n+](C)c1`, the Potency in [1] was 19.2 µM (active). Further, the Potency result in assay [2], in [3], in assay [4], in assay [5], in [6] and in assay [7] was “inactive” in each case. For the same molecule, the Potency result in [8], in assay [9], in assay [10], in [11], in assay [17] and in assay [15] was “inactive” each time. The Potency result in assay [16] was “inactive”.

Consider `CO/N=C(\C(=O)OC)c1ccccc1CO/N=C(\C)c1cccc(C(F)(F)F)c1`, for which the Potency entry in [1], in assay [2], in assay [3], in [4], in assay [5] and in [6] was “inactive” in each case. Further, the Potency result in assay [7], in [8], in assay [9], in [10], in assay [18] and in assay [11] was “inactive” throughout. Moreover, the Potency entry in [12], in assay [13], in assay [14], in [17] and in assay [16] was “inactive” throughout.

Turning to `Nc1ccccc1-c1ccccc1`, the Potency result in [1], in [2], in [3], in assay [4], in assay [5] and in [6] was “inactive” each time. The Potency entry in assay [7], in assay [8], in assay [9], in [10], in assay [18] and in assay [11] was “inactive” each time. For the same molecule, the Potency entry in assay [13], in assay [19], in assay [14], in [17], in assay [15] and in [16] was “inactive” each time.

Consider `CC(C)C(=O)Cl`, for which the Potency result in assay [1], in assay [2], in [3], in assay [4], in assay [5] and in assay [6] was “inactive” each time. The Potency entry in assay [7], in assay [8], in assay [9], in assay [20], in assay [18] and in assay [11] was “inactive” throughout. Besides, the Potency result in [12], in [13], in assay [19], in [14], in assay [17] and in [15] was “inactive” in each case. Besides, the Potency result in assay [16] was “inactive”.

For `C[C@H]1CNCCc2ccc(Cl)cc21`, the Potency result in assay [1], in assay [2], in assay [3], in [4], in [5] and in assay [6] was “inactive” throughout. In addition, the Potency result in [7], in [8], in assay [9], in [10], in assay [13] and in assay [19] was “inactive” each time. For the same molecule, the Potency entry in assay [14], in assay [15] and in [16] was “inactive” each time. Moreover, the Potency in assay [17] is 23.7 µM (active).

`Nc1nc(N)nc(N)n1`: the Potency result in assay [1], in assay [2], in assay [3], in [4], in [5] and in [6] was “inactive” in each case. In addition, the Potency entry in [7], in assay [8], in assay [9], in assay [20], in [18] and in assay [11] was “inactive” in each case. In addition, the Potency result in assay [12], in assay [13], in assay [14], in [17], in assay [15] and in assay [16] was “inactive” throughout.
